About 83,000 compounds went through this panel and 20% of them were active in at least one assay; those are over-represented in the sample as a whole.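 Method: cells in 96-well plates; compound added at one concentration; 48 h incubation; percent growth measured; values under 10 scored active.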 Values without a mark were called inactive. Active and inactive are the calls of the source.
What was measured:
Assay in all cases: NCI-60 one-dose screen, 48 h (100 = growth as untreated, 0 = no growth, -100 = all killed)
BT-549 breast = details: 10 µM unless noted
MDA-MB-435 melanoma = details: 10 µM unless noted
SW-620 colon = details: 10 µM unless noted
MCF7 breast = details: 10 µM
HCT-116 colon = details: 10 µM unless noted
HCC-2998 colon = details: 10 µM unless noted
KM12 colon = details: 10 µM unless noted

| Compound | growth (BT-549 breast) | growth (MDA-MB-435 melanoma) | growth (SW-620 colon) | growth (MCF7 breast) | growth (HCT-116 colon) | growth (HCC-2998 colon) | growth (KM12 colon) |
| --- | --- | --- | --- | --- | --- | --- | --- |
| COc1ccc(CSc2nnc(SCC(=O)Nc3ccc(Cl)cc3)s2)cc1 | 69% | 67.2% | 52% | 63.8% | 70.8% | 72.6% | 44.8% |
| COc1ccc(Nc2nc(N/N=C/c3ccc(O)cc3)nc(Nc3ccc([N+](=O)[O-])cc3)n2)cc1 | 114% | 116% | 112% | 97.4% | 105% | 102% | 121% |
| Clc1ccc(Oc2ccc(Nc3ncnc4onc(-c5ccccc5)c34)cc2)c(Cl)c1 | 90.2% | 103% | 99.5% | 80.6% | 85.4% | 103% | 103% |
| O=c1c(-c2nc3ccccc3[nH]2)cc2ccccc2n1Cc1cn(Cc2ccccc2Cl)nn1 | 13.3% | 15.1% | 37.5% | 26.2% | 18.2% | 78.3% | 45.5% |
| O=C(/C=C/c1ccccn1)c1ccc(OCc2nnc(-c3ccc(Cl)cc3)o2)cc1 | 16.5% | -66.2% (active) | -43.6% (active) | -28.3% (active) | -71.6% (active) | 28% | -69.9% (active) |
| Clc1ncccc1Nc1ccc2nnc(-c3ccncc3)n2n1 | 108% | 102% | 103% | 94.2% | 101% | 95.7% | 101% |
| O=C(Nc1ccc(-c2nc3ccc(NC(=O)c4ccc(Cl)cc4)cc3[nH]2)cc1)c1ccc(Cl)cc1 | -5.61% (active) | -32.7% (active) | 18.4% | 14.4% | 0.708% (active) | -23% (active) | 39.7% |
| COC(=O)/C(CCC=C(C)C)=C1\[C@@H](OC(C)=O)C[C@@]2(C)[C@H]1C[C@@H](O)[C@H]1[C@@]3(C)CC[C@H](NC(=O)c4cnccn4)[C@@H](C)[C@@H]3CC[C@@]12C | 100% | 103% | 104% | 96% | 93.1% | 104% | 102% |
| COC(=O)c1c2c(c(C)[n+]([O-])c1C)C(=O)C=C(NCc1ccccc1)C2=O | -67.5% (active) | -89.6% (active) | -27.9% (active) | -62.1% (active) | -12.6% (active) | -34.5% (active) | -10.5% (active) |
| COc1cccc(C(=O)NC(c2ccc(C)cc2)c2cc(Cl)c3cccnc3c2O)c1 (stereo not given) | 12.3% | 19.4% | 14.1% | 17.9% | 19.2% | 7.35% (active) | 20.7% |
| CCOc1cc(Cl)c(C(C)NC(=O)c2cccc(OC)c2)cc1OCC (stereo not given) | -27.7% (active) | -28.6% (active) | -50.9% (active) | 3.38% (active) | -57.5% (active) | -85.1% (active) | 0.624% (active) |
| COc1cccc(C(=O)Cn2cc(/C=C(\C#N)S(=O)(=O)c3ccccc3)c3ccccc32)c1 | 103% | 113% | 95.5% | 94.5% | 83.9% | 91% | 107% |
| COc1cc(C#N)cc2[nH]c(=O)oc12 | 97% | 97.9% | 101% | 101% | 102% | 105% | 101% |
| COC(=O)c1c2c(c(C)[n+]([O-])c1C)C(=O)C(NCc1ccc(F)c(F)c1)=CC2=O | 66.4% | -88.4% (active) | 3.6% (active) | -43.3% (active) | 1.74% (active) | 9.25% (active) | 10.4% |
| O=c1c2cc(F)ccc2sc2c(Nc3ccncc3)nc3ccccc3c12 | 81.5% | -62.1% (active) | -74.6% (active) | -77.9% (active) | -48.9% (active) | 75.9% | 1.24% (active) |
| Oc1[nH]c2ccccc2c1N=Nc1nnc2n1N=C(c1ccccc1)CS2 | 72.8% | 93.8% | 106% | 71.9% | 86.4% | 81.3% | 95.2% |
| Cc1sc2ncn(CC(=O)Nc3ccc(S(N)(=O)=O)cc3)c(=O)c2c1C | 97.7% | 105% | 100% | 101% | 106% | 113% | 102% |
| S=C1CCCC(=S)N1 | 102% | 106% | 105% | 105% | 102% | 111% | 105% |
| C[n+]1c2ccccc2nc2ccc(NCCO)cc21 | 105% | 98.4% | 96.6% | 84.8% | 94.2% | 116% | 92% |
| COc1ccc(-c2nnc(COc3ccc(C(=O)/C=C/c4ccco4)cc3)o2)cc1 | 79.2% | 10.9% | 31% | 19.6% | -10.2% (active) | 98.2% | 18.2% |
| O=C(Cc1ccccc1)NC(c1ccc(Cl)cc1)c1c(O)ccc2ccccc12 (stereo not given) | 50% | 6.36% (active) | 17.5% | 8.18% (active) | 2.62% (active) | 24.8% | 15.1% |
| COc1cc(/C=C2\CCC/C(=C\c3cc(CN4CCOCC4)c(O)c(OC)c3)C2=O)cc(CN2CCOCC2)c1O | 52.5% | 27.4% | 31.1% | 21.1% | 23.3% | 62.1% | 9.12% (active) |
| O=C1/C=C/[C@@H](O)[C@@H]2C[C@@H](O)C[C@H]2/C=C/CCCCO1 | 45.3% | 23.5% | -33.7% (active) | -48% (active) | 0.136% (active) | 6.82% (active) | -51.1% (active) |
| S=C1NC2(c3ccccc3)CCC(=S)N2c2ccccc21 (stereo not given) | 107% | 101% | 108% | 108% | 103% | 127% | 108% |
| COc1ccc(Cn2c(Br)c3c(c2Br)-c2nc(N)sc2CC3)cc1 | 51.4% | -40.6% (active) | 16% | 17.7% | 17.8% | 66.9% | 29.6% |

— PubChem BioAssay (NCI)
